The term inhibition denotes the change of the read-out against control, counted positive when it falls.

This experiment has as its target Hexose transporter 1 (Plasmodium falciparum) (UniProt O97467). Description: ST_JUDE_LEISH: Cytotoxicity at 2uM final concentration against transgenic Leishmania Mexicana promastigotes LmPfHT that are glucose transport deficient and complemented with the Plasmodium falciparum hexose transporter. Activity is measured by DNA content using SYBR green in vitro. It counts as functional.
As for `CNCC(C)(C)c1nc(-c2ccc(Cl)c(O)c2)c(-c2ccncc2)[nH]1`, the inhibition is -1.37%. As to `CCn1c(C)c(C)c2cc(C(=O)Nc3ccon3)ccc21`, the inhibition was 1.02%. `O=C(N[C@@H](CC1CCCCC1)C(=O)NC1CCCCCC1)c1ccc(O)c(-c2ccc(Cl)c(Cl)c2)c1`: the inhibition came out at 1.39%. The same measure for `COc1ccc2nccc([C@@H](O)CN3CCC(NCCOc4ccncc4)CC3)c2c1`: 1.23%; for `CN(C)CCN(C)C(=O)c1cc(-c2ccncc2)c(-c2ccc(Cl)c(O)c2)o1`: 8.13%. In the case of `COc1ccc2c(NN=Cc3ccccn3)ccnc2c1`, the inhibition stood at 11.8%. The figure for `Cc1ccc(C)c(NC(=O)Nc2ccc(Nc3nc(C)cc(N4CCOCC4)n3)cc2)c1` is 0.2%; for `N#Cc1ccc(NC(=O)N2CCCN(CCCCCNC(=O)/C=C/c3ccc(Cl)c(Cl)c3)CC2)cc1` it is 1.77%.

As to `O=C(Cn1c(CCc2cccc(F)c2F)nc(=O)c2ccccc21)N(CCCN1CCCCC1)Cc1ccc(-c2ccc(C(F)(F)F)cc2)cc1`, the inhibition is 3.25%. Consider `COc1cc2ncnc(Nc3ccc(Br)c(Cl)c3)c2cc1OC`, for which the inhibition came to 5.81%. Take `O=C(NCc1cccc2ccccc12)c1ccc(CNC2CCN(Cc3ccccc3)CC2)cc1`: the inhibition turned out to be 2.12%. Consider `CN1CCN(CCCN(Cc2cccc(-c3ccc(CNCCc4ccccc4)cc3)c2)C(=O)c2cccs2)CC1`, for which the inhibition came out at 4.22%.

Regarding `O=C(Nc1ccc(OC2CCN(Cc3ccc(F)cc3)C2)c(Cl)c1)c1ccc(F)cc1` (stereo not given), the inhibition is -0.69%. Consider `Fc1ccc2[nH]c(-c3ccc(-c4cccc(CN5CCC(CCN6CCCCC6)CC5)c4)cc3)nc2c1`, for which the inhibition came to 1.77%. Consider `CC(=O)c1ccc(-c2ccc(C(=O)NCCCCN3CCC(c4ccc5c(c4O)CCCC5)CC3)cc2)cc1`, for which the inhibition came out at 3.4%. The figure for `Cc1ccc(Nc2cc(C)nn2-c2nc(C)cc(O)n2)cc1` is 73.6%. The same measure for `N=C(N)c1ccc(NN=Cc2ccc(Oc3ccc(C(=N)N)cc3)cc2)cc1`: 3.55%; for `O=C(NCCN1CCCC1)N1CCCN(c2ncnc3cc(-c4ccc(Cl)cc4)sc23)CC1`: 1.33%.

Consider `COc1ccc(N2CCN(c3nc(N)c4cc(OC)c(OC)cc4n3)CC2C)cc1` (stereo not given), for which the inhibition was determined as 1.45%. The figure for `CN1CCN(Cc2ccc(-c3ccc4c(Nc5ccc(F)cc5Cl)ccnc4c3)o2)CC1` is 0.83%; for `O=C(Nc1ccc2nc3n(c(=O)c2c1)CCCCC3)C(=O)N1CCC(Cc2ccccc2)CC1` it is 0.77%; for `COc1ccc(CCNC(=O)c2cc3c(=O)n4cccc(C)c4nc3n(C)c2=N)cc1` it is 10.1%. As for `Cc1cccc2nc(-c3ccc(-c4ccc(CN5CCCC(N)C5)cc4)s3)[nH]c12` (stereo not given), the inhibition was found to be 0.06%. The figure for `C=C(C)Cn1cc(C2CCN(CCN3CCC(CNC(=O)c4ccc(-c5ccc(C#N)cc5)cc4)CC3)CC2)c2ccccc21` is 4.28%; for `Fc1ccc2[nH]c(-c3ccccc3)nc2c1CN1CCC(N2CCCC2)CC1` it is 0.83%; for `Cc1ccc(C2(CN3CCC(NC(=O)c4cc[nH]n4)CC3)CCCCC2)cc1` it is -1.4%. Regarding `Cc1cccc(C)c1N1CCN(C2CCC(NC(=O)/C=C/c3ccccc3)CC2)CC1` (stereo not given), the inhibition came out at 1.21%. The figure for `O=C(CCCCCNC(=O)c1ccc(O)c(-c2ccc(Cl)c(Cl)c2)c1)NCc1cccc2ccccc12` is 2.12%; for `Cc1ccc(CNC(=O)[C@H](CCCN)Nc2nc(NCC3CCCCC3)ncc2C)cc1` it is 2.8%; for `CNC(=O)c1c(NC(=O)c2cccs2)sc2c1CCCC2` it is 1.4%.

Take `Cc1cc(N/N=C/c2ccccc2[N+](=O)[O-])c2ccc(F)cc2n1`: the inhibition worked out at 4.11%. The figure for `CC1CCCN(S(=O)(=O)c2cc(Br)cc3c2N(C(=O)C2CC2)CC3)C1` (stereo not given) is 2.33%; for `Cc1cc(NC(=O)Nc2cccc(C#N)c2)c2ccccc2n1` it is 4.11%. In the case of `CC(=O)c1ccccc1OCCSc1nnc(Cc2cccs2)n1C1CCCCC1`, the inhibition was 2.09%. Take `CC(Cc1ccc(NC(=O)c2ccc(CC(C)NCc3ccc(Cl)cc3)cc2)cc1)NCCc1cccc(Cl)c1` (stereo not given): the inhibition worked out at 6.78%. With `NC1=NC(c2ccccc2)(c2ccccc2)C(=O)N1Cc1ccccc1Br`, the inhibition was 4.75%.

Regarding `O=C(NC1CCC(N2CCN(c3cccc(C(F)(F)F)c3)CC2)CC1)c1cc2ccccc2[nH]1` (stereo not given), the inhibition was 6.44%. `CCCN1CCN(CCNC(=O)c2cccc(Nc3nccc(Nc4ccc(Oc5ccccc5)cc4)n3)c2)CC1`: the inhibition amounted to 0.74%. As to `CC1(C)NC(N)=NC(=N)N1OCCc1cccc2ccccc12`, the inhibition came out at 10.7%. As to `CC1(C)NC(N)=NC(=N)N1OCc1cccc(Cl)c1Cl`, the inhibition was determined as 3.75%.

The record behind these values is ChEMBL document CHEMBL3433997, “St. Jude Leishmania screening dataset” (2016).
